Measurements from PubChem BioAssay (NCI).
Compounds without any hit were thinned out: in the full panel of roughly 83,000, 20% have a hit.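 Interpretation: 100, growth as untreated; towards 0, rising growth inhibition; 0, no net growth; 0 to -100, cell death. Compounds scoring below 10 were considered active.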 The source made the active and inactive calls.

Key:
Experiment in all cases: NCI-60 one-dose screen, 48 h (100 = growth as untreated, 0 = no growth, -100 = all killed)
Conditions in all cases: 10 µM unless noted
NCI-H23 lung = system: NCI-H23 lung
NCI-H226 lung = system: NCI-H226 lung
NCI-H322M lung = system: NCI-H322M lung
HOP-62 NSCLC = system: HOP-62 NSCLC
NCI-H460 lung = system: NCI-H460 lung
HOP-92 NSCLC = system: HOP-92 NSCLC
NCI-H522 lung = system: NCI-H522 lung
A549/ATCC NSCLC = system: A549/ATCC NSCLC
786-0 renal = system: 786-0 renal
COLO 205 colon = system: COLO 205 colon

Measured: growth

O=C(Nc1ccc(F)cc1)c1ccccc1
inactive: NCI-H23 lung 108% | NCI-H226 lung 104% | NCI-H322M lung 103% | HOP-62 NSCLC 109% | NCI-H460 lung 105% | HOP-92 NSCLC 119% | NCI-H522 lung 101% | A549/ATCC NSCLC 99.6% | 786-0 renal 100% | COLO 205 colon 113%

Oc1cc(Nc2ccnc3cc(Cl)ccc23)c2ncccc2c1
inactive: NCI-H23 lung 73.8% | NCI-H226 lung 91% | NCI-H322M lung 99.7% | HOP-62 NSCLC 74.4% | NCI-H460 lung 75.5% | HOP-92 NSCLC 39.3% | NCI-H522 lung 76.7% | A549/ATCC NSCLC 84.2% | 786-0 renal 106% | COLO 205 colon 96.4%

CCc1ccc(C2=C/C(=C/c3ccccc3)C(=O)N2CCc2ccc(S(N)(=O)=O)cc2)cc1
inactive: NCI-H23 lung 101% | NCI-H226 lung 99.2% | NCI-H322M lung 94.5% | HOP-62 NSCLC 96.9% | NCI-H460 lung 100% | HOP-92 NSCLC 99.2% | NCI-H522 lung 100% | A549/ATCC NSCLC 108% | 786-0 renal 98.6% | COLO 205 colon 120%

O=C(NCCCCCCCNC(=O)OCc1ccc2c(Cl)cc(Cl)c(O)c2n1)OCc1ccc2c(Cl)cc(Cl)c(O)c2n1
inactive: NCI-H322M lung 31%
active: NCI-H23 lung -52.3% | NCI-H226 lung -50.3% | HOP-62 NSCLC -56.8% | NCI-H460 lung -31.3% | HOP-92 NSCLC -75% | NCI-H522 lung -55.6% | A549/ATCC NSCLC -68.7% | 786-0 renal -62.7% | COLO 205 colon -75.9%

COc1c(B(O)O)cccc1-c1nc2ccc3[nH]ncc3c2c2c1CCC2
inactive: NCI-H23 lung 75.5% | NCI-H226 lung 68.3% | NCI-H322M lung 57.6% | HOP-62 NSCLC 48.7% | NCI-H460 lung 47.9% | HOP-92 NSCLC 72.1% | A549/ATCC NSCLC 60.2% | 786-0 renal 55.7% | COLO 205 colon 66.2%

CSc1nc(=S)c2nc(SC)n(-c3ccccc3)c2[nH]1
inactive: NCI-H23 lung 103% | NCI-H226 lung 90.8% | NCI-H322M lung 96.8% | HOP-62 NSCLC 85.5% | NCI-H460 lung 95.5% | HOP-92 NSCLC 77.6% | NCI-H522 lung 70.1% | A549/ATCC NSCLC 97.8% | 786-0 renal 101% | COLO 205 colon 101%

CN(Cc1cccc(C(F)(F)F)c1)C(=O)[C@@H](CC(=O)N1CCC(N2CCCCC2)CC1)N1C(=O)[C@@H](N2C(=O)OC[C@@H]2c2ccccc2)[C@H]1/C=C/c1ccccc1
inactive: NCI-H23 lung 93.9% | NCI-H226 lung 85.1% | NCI-H322M lung 93.5% | HOP-62 NSCLC 81.2% | NCI-H460 lung 89% | HOP-92 NSCLC 58.7% | NCI-H522 lung 96.1% | A549/ATCC NSCLC 80.6% | 786-0 renal 75.4% | COLO 205 colon 72.2%

C[C@@H](NC(=O)[C@@H](CC(=O)N1CCC(N2CCCCC2)CC1)N1C(=O)[C@@H](N2C(=O)OC[C@@H]2c2ccccc2)[C@H]1/C=C/c1cccc(Cl)c1)c1ccccc1
active: COLO 205 colon -54.6%
inactive: NCI-H23 lung 87.8% | NCI-H226 lung 89.8% | NCI-H322M lung 82.1% | HOP-62 NSCLC 87.6% | NCI-H460 lung 13.3% | HOP-92 NSCLC 58.3% | NCI-H522 lung 64.2% | A549/ATCC NSCLC 63.9% | 786-0 renal 65%

O=C(Nc1ccc(C(=O)/C=C/c2ccc(N3CCOCC3)cc2)cc1)Nc1ccc([N+](=O)[O-])cc1
inactive: NCI-H23 lung 83.4% | NCI-H226 lung 45% | NCI-H322M lung 63.1% | HOP-62 NSCLC 105% | NCI-H460 lung 67.9% | HOP-92 NSCLC 120% | NCI-H522 lung 84.1% | A549/ATCC NSCLC 81.3% | 786-0 renal 111% | COLO 205 colon 109%

CC(C)c1ccc(/C=N/N=C(N)N)cc1
inactive: NCI-H23 lung 80.7% | NCI-H226 lung 93.2% | NCI-H322M lung 106% | HOP-62 NSCLC 84.3% | NCI-H460 lung 91.1% | HOP-92 NSCLC 24.1% | NCI-H522 lung 66.7% | A549/ATCC NSCLC 88.8% | 786-0 renal 93.4% | COLO 205 colon 59.8%

c1cc2ccc3cc2cc1CNCCN1CCNCc2ccc4ccc(cc4c2)CNCCN(CCNC3)CCNCc2ccc3ccc(cc3c2)CNCC1
inactive: NCI-H322M lung 56.3% | HOP-62 NSCLC 60.3% | NCI-H460 lung 16.1% | 786-0 renal 89.7%
active: NCI-H23 lung -7% | NCI-H226 lung 6.46% | HOP-92 NSCLC -17.9% | NCI-H522 lung 0.768% | A549/ATCC NSCLC 2.2% | COLO 205 colon -32.7%

c1cc2ccc1CNCCN1CCNCc3ccc(cc3)Oc3ccc(cc3)CNCCN(CCNCc3ccc(cc3)O2)CCNCc2ccc(cc2)Oc2ccc(cc2)CNCC1
inactive: 786-0 renal 66.2%
active: NCI-H23 lung -79.3% | NCI-H226 lung -56.6% | NCI-H322M lung -28.5% | HOP-62 NSCLC -78.2% | NCI-H460 lung -66.3% | HOP-92 NSCLC -92.2% | NCI-H522 lung -84.3% | A549/ATCC NSCLC -79.1% | COLO 205 colon -86.8%

COc1ccc2nc3cc(Cl)ccc3c(Nc3ccc(O)c(CN4CCCC4)c3)c2c1
active: NCI-H322M lung 7.91% | NCI-H460 lung -27.4% | NCI-H522 lung -40.7% | 786-0 renal -21.8% | COLO 205 colon -19.8%
inactive: NCI-H23 lung 47.3% | NCI-H226 lung 97.5% | HOP-62 NSCLC 26.9% | HOP-92 NSCLC 31.9% | A549/ATCC NSCLC 27.7%

CCOC(=O)C1=C(C(=O)c2ccc(Br)cc2)C(c2ccc(Br)cc2)NC(=S)N1 (stereo not drawn)
inactive: NCI-H23 lung 98% | NCI-H226 lung 94.9% | NCI-H322M lung 97.3% | HOP-62 NSCLC 88.4% | NCI-H460 lung 101% | HOP-92 NSCLC 96.3% | NCI-H522 lung 95.9% | A549/ATCC NSCLC 100% | 786-0 renal 106% | COLO 205 colon 118%

COc1ccc(CC(C#N)c2ccc(Cl)cc2)cc1 (stereo not drawn)
inactive: NCI-H23 lung 77.2% | NCI-H226 lung 87.5% | NCI-H322M lung 93.9% | HOP-62 NSCLC 74.3% | NCI-H460 lung 83.7% | HOP-92 NSCLC 83.8% | A549/ATCC NSCLC 79.1% | 786-0 renal 87% | COLO 205 colon 94%

COc1ncnc2c(-c3ccccc3)cn(COCc3ccccc3)c12
inactive: NCI-H23 lung 45.8% | NCI-H226 lung 66.5% | NCI-H322M lung 86.6% | HOP-62 NSCLC 75.6% | NCI-H460 lung 34.1% | NCI-H522 lung 36.2% | A549/ATCC NSCLC 51.1% | 786-0 renal 60.7% | COLO 205 colon 78.3%
active: HOP-92 NSCLC -0.37%

CC(C)c1ccc(C(=O)Nc2sc3c(c2C#N)CCC(=O)C3)cc1
active: NCI-H23 lung -5.74% | NCI-H460 lung 3.31% | HOP-92 NSCLC -52.2% | NCI-H522 lung -36.7% | 786-0 renal 8.77% | COLO 205 colon -36.5%
inactive: NCI-H226 lung 50.5% | NCI-H322M lung 71.9% | HOP-62 NSCLC 36.9% | A549/ATCC NSCLC 15%

COc1ccc(/C=C/C(=C/c2c(O)[nH]c3cc(Br)ccc23)N=O)cc1
inactive: NCI-H23 lung 111% | NCI-H226 lung 103% | NCI-H322M lung 113% | HOP-62 NSCLC 111% | NCI-H460 lung 108% | HOP-92 NSCLC 116% | NCI-H522 lung 105% | A549/ATCC NSCLC 104% | 786-0 renal 112% | COLO 205 colon 126%

CCN(CC)CCCOc1ccc2c(c1)O/C(=C\c1cccc(OC)c1)C2=O
inactive: NCI-H23 lung 83.9% | NCI-H226 lung 87.8% | NCI-H322M lung 89.8% | HOP-62 NSCLC 104% | NCI-H460 lung 87.2% | HOP-92 NSCLC 84.3% | NCI-H522 lung 98.8% | A549/ATCC NSCLC 93.5% | 786-0 renal 93.8% | COLO 205 colon 94.7%

O=C(CSc1nc2ccc([N+](=O)[O-])cc2[nH]1)Nc1ccc(F)c(Cl)c1
active: NCI-H23 lung -7.69% | NCI-H226 lung 7.74% | HOP-92 NSCLC -36.9% | NCI-H522 lung -3.92%
inactive: NCI-H322M lung 37.1% | HOP-62 NSCLC 35% | NCI-H460 lung 11.1% | A549/ATCC NSCLC 23.4% | 786-0 renal 21.9% | COLO 205 colon 24.7%

CCOC(=O)c1nn(C2CCCCO2)c2ccc(NS(=O)(=O)c3ccc(C)cc3)cc12 (stereo not drawn)
inactive: NCI-H23 lung 100% | NCI-H226 lung 102% | NCI-H322M lung 104% | HOP-62 NSCLC 101% | NCI-H460 lung 99.4% | HOP-92 NSCLC 96.4% | NCI-H522 lung 98% | A549/ATCC NSCLC 95.1% | 786-0 renal 94.4% | COLO 205 colon 121%

C#CCNC(=O)CC[C@@H](C)[C@H]1CC[C@H]2[C@@H]3CC[C@@H]4CC(=O)CC[C@]4(C)[C@H]3CC[C@]12C
active: NCI-H23 lung -27.5% [100 µM] | NCI-H226 lung -63.7% [100 µM] | NCI-H322M lung -5.44% [100 µM] | HOP-62 NSCLC -56.3% [100 µM] | NCI-H460 lung -55.5% [100 µM] | HOP-92 NSCLC -71.6% [100 µM] | NCI-H522 lung -63.8% [100 µM] | A549/ATCC NSCLC 6.94% [100 µM] | 786-0 renal -71.9% [100 µM] | COLO 205 colon -70.9% [100 µM]

COc1ccc(OC)c(NC=O)c1
inactive: NCI-H23 lung 101% | NCI-H226 lung 103% | NCI-H322M lung 111% | HOP-62 NSCLC 98.1% | NCI-H460 lung 105% | HOP-92 NSCLC 101% | NCI-H522 lung 103% | A549/ATCC NSCLC 105% | 786-0 renal 104% | COLO 205 colon 108%

Cc1ccc(S(=O)(=O)n2cc(C(=O)C(=O)N3CCCCC3)c3ccccc32)cc1
inactive: NCI-H23 lung 55.1% | NCI-H226 lung 87.5% | NCI-H322M lung 92.9% | HOP-62 NSCLC 80.3% | NCI-H460 lung 91.9% | NCI-H522 lung 70.2% | A549/ATCC NSCLC 120% | 786-0 renal 88.7% | COLO 205 colon 109%
active: HOP-92 NSCLC -0.0596%

CCCC[C@@H](C=O)NC(=O)[C@H](CC(C)C)NC(=O)[C@H](CC(C)C)NC(=O)OCc1ccccc1
inactive: NCI-H322M lung 15.1% | HOP-62 NSCLC 11.8% | A549/ATCC NSCLC 71.3%
active: NCI-H23 lung -17.1% | NCI-H226 lung -54.1% | NCI-H460 lung 0.451% | HOP-92 NSCLC -35.2% | NCI-H522 lung -0.189% | 786-0 renal -10% | COLO 205 colon -3.03%

COc1cc(C)cc2oc3oc(=N)c(C(=O)c4ccccc4)cc3c(=O)c12
inactive: NCI-H23 lung 108% | NCI-H226 lung 103% | NCI-H322M lung 98% | HOP-62 NSCLC 106% | NCI-H460 lung 105% | HOP-92 NSCLC 94.9% | NCI-H522 lung 96.8% | A549/ATCC NSCLC 109% | 786-0 renal 106% | COLO 205 colon 124%
